SW480 rereplic: inducers of DNA re-replication in SW480 colon cancer cells; Potency, µM (highest dose often 46.1 µM), usual class: activators; SW480 DNA re-replication, Hoechst DNA content imaging, 48 h; AID 624297; actives 1.8% (n = 340,000); further: nearly all actives have a fitted effect of over 55% in size
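250 cells/well; 23 nL cpd via pin tool; 48 hr, 37 C, 5% CO2; Hoechst 40 min; imager read of total nuclear intensity, ex 405/em 500-530 nm.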
VP16 counter: inhibits Gal4-VP16 luciferase reporter, ROR gamma counter-screen; actives 3.5% (n = 310,000); Potency, µM (titrated, usually from 53.6 µM), usual class: inhibitors; Drosophila S2 Gal4-VP16 UAS-luciferase, luminescence, 20 h;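 further: Gal4-VP16 expression switched on by copper sulfate through the metallothionein promoter; nearly all actives have a fitted effect of over 50% in size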
MCF10A rerep: induces DNA re-replication in MCF 10a normal breast cells; actives 2.9% (n = 350,000); AID 624296; Potency, µM (doses to about 46.1 µM), hits mostly activators; MCF 10A DNA re-replication, Hoechst nuclear intensity, 48 h; further: nearly all actives have a fitted effect of over 50% in size
Giardia killer: Giardia lamblia killing | AID 540267 | actives 0.15% (n = 340,000) | activity change, % at 7.66 µM, hits read low | Giardia lamblia trophozoite viability; in the data active means activity change below about -80%; inconclusive means between about -30% and that limit;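 further: parasites exposed to compound for two days anaerobically before the ATP read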
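Trophozoites 100 cells/well + cpd; 48 hrs, 37 deg C, anaerobic. ATPLite 1-Step added, 15-30 min RT, luminescence read (ATP-based viability).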
RORg inh: ROR gamma (mouse) transcription inhibition; P51450; Drosophila S2 Gal4-RORgamma UAS-luciferase reporter, 20 h; Potency, µM (highest dose often 53.6 µM), hits mostly inhibitors; actives 5.4% (n = 310,000); AID 2551; further: nearly all actives have a fitted effect of over 60% in size
Target sequence (P51450 whole entry, looked up, the tested form may be a part): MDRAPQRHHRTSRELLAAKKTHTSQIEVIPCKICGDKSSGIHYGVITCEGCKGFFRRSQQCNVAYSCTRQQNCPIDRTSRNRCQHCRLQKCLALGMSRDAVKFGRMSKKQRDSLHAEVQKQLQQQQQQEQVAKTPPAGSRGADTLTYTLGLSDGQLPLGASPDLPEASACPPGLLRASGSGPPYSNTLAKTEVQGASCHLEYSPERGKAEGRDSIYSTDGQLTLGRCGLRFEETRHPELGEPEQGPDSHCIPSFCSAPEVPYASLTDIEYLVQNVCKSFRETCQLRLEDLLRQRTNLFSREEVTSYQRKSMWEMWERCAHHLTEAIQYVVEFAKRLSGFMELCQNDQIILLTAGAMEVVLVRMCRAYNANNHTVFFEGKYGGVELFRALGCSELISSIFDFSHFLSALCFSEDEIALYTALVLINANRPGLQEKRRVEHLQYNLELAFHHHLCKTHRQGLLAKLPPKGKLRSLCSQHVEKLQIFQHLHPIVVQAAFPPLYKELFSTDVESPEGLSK
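Read-out: Photinus luciferase luminescence; inhibitors lower reporter signal. Insect Schneider cells with Gal4-ROR gamma fusion under metallothionein promoter, UAS reporter; 700 uM final copper sulfate induction, 20 hr, ambient temperature.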
Chronic BCR inh: inhibitors of chronic active B-cell receptor signaling. ABC-DLBCL IkBa-CBG/CBR reporter, luminescence ratio, 4 h. Potency, µM (highest dose often 46.1 µM), actives largely listed as inhibitors. actives 0.05% (n = 340,000). AID 493014; active means well fitted inhibition curve with a large enough effect in the signal ratio, with a control signal flat, not every such curve was filed as active; inconclusive means small, poorly fitted or top-dose-only effect, or effect the other way, or a change in a side signal; the % refers to the signal ratio
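Concentration-response series (up to 46 uM) were applied to TMD8 dual-reporter cells for 4 h at 37C with doxycycline. Green/red ratio, after filter-overlap correction, defined %Activity; red signal alone was normalised to basal cells and zero luminescence.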
Hits are given with their value; n = inactive; u = inconclusive; x = not tested or not shown; [ ] = another dose, or the depositor's remark. Compounds with a hit are over-represented: about 8.3% of the library has one in this group of screens. Unless noted, the call rests on the fitted dose curve; in most records, active means well fitted curve in the direction sought with a large enough effect; inconclusive means small, poorly fitted or top-dose-only effect, or another doubt; inactive means no such curve, though single readings can be large; an effect the other way counts as inactive or inconclusive.

SMILES | SW480 rereplic | VP16 counter | MCF10A rerep | Giardia killer | RORg inh | Chronic BCR inh
COc1ccc(C(=O)OCC(=O)NCC2CCCCC2)cc1F | n | x | 8.2µM | n | x | n
CCCc1nnc(NC(=O)CSc2nnc(-c3ccco3)n2C)s1 | n | n | n | n | n | u
O=C(CCN1CCN(C(c2ccccc2)c2ccccc2)CC1)N/N=C/c1ccc(O)cc1O | n | n | n | n | 14µM | u
COc1ccc(N2CCN(C(=O)CCN3C(=S)NC(C)(C)CC3C)CC2)cc1 (centres undefined) | n | n | n | n | 11µM | n
CC[C@H](C)[C@@H]1NC(=O)[C@H]([C@@H](C)CC)NC(=O)[C@@H](CC(C)C)NC(=O)[C@H](Cc2ccccc2)NC(=O)[C@H](Cc2ccccc2)NC(=O)[C@@H]2CCCN2C(=O)[C@@H]2CCCN2C(=O)[C@H](C(C)C)NC(=O)[C@H](CC(C)C)NC1=O | u | x | 21µM | n | x | n
COc1cccc(-c2nc(=S)c3c(n2Cc2ccco2)CCCC3)c1 | n | n | 21µM | n | u | n
CCc1nc(NC(C)(C)C)c2cnn(-c3ccccc3)c2n1 | u | n | 23µM | n | n | u
COc1ccccc1NC(=O)CSC1=Nc2ccccc2C2=NC(CCC(=O)NCc3ccco3)C(=O)N12 (centres undefined) | x | x | x | x | x | n
Cc1cccc(CNC(=O)CCn2ccc3cc(S(=O)(=O)N4CCCC4)ccc32)c1 | n | n | n | n | n | n
C[C@@H](O)CCC[C@H](O)/C=C/[C@@H]1[C@@H](C/C=C\CCCC(=O)O)[C@@H](O)C[C@H]1O | x | n | x | x | n | x
CC(/C=N/NC(=O)c1cc(-c2ccc(C)s2)[nH]n1)=C\c1ccccc1 | u | n | 6.51µM | n | n | n
COc1ccc(OCC(=O)Nc2ccccc2N2CCCCC2)cc1 | 12µM | n | 3.3µM | n | u | u
CS(=O)(=O)N(CC(=O)N1CCN(C(c2ccccc2)c2ccccc2)CC1)C1CCCCC1 | n | n | n | n | 13µM | n
Cc1ccc(S(=O)(=O)N2CCOCC2)cc1C(=O)NC(=S)N1CC(C)CC(C)C1 (centres undefined) | n | 5µM | n | n | 1.6µM | n
O=C(CCc1ccccc1)NC(NC(=S)Nc1cccc(Cl)c1)C(Cl)(Cl)Cl (centres undefined) | n | n | 5.8µM | n | u | n
CC(C)C(=O)N1CCN(c2ccc(NC(=O)c3ccc(Br)o3)cc2)CC1 | n | n | n | n | n | n
S=C(Nc1ccc(Cl)cc1)NC1CC2CCCC(C1)N2C1CC1 (centres undefined) | n | 3.98µM | n | n | u | u
Cc1ccc(C(=O)CCC(=O)OC(C)C(=O)NC2CCCCC2C)cc1 (centres undefined) | n | x | n | n | x | n
N#C/C(=C/c1ccc(N2CCOCC2)o1)c1ccc(Br)cc1 | 5.8µM | 5.62µM | 5.8µM | n | n | n
CN1CCN(c2ccc([N+](=O)[O-])cc2C(=O)c2ccc(Br)cc2)CC1 | 3.7µM | n | u | n | n | n
CCOC(=O)c1c(NC(=O)COc2ccccc2C#N)sc2c1CC(C)(C)NC2(C)C | 18µM | u | u | n | u | u
O=C(O)COc1ccc(Oc2ccccc2)cc1 | n | 13µM | n | n | u | n
COC1(OC)C(/C=C/c2ccc(Cl)cc2)C(C#N)(C#N)C1(OC)OC (centres undefined) | u | u | 6.5µM | n | u | u
COc1ccccc1NS(=O)(=O)c1ccc(C(=O)N2CCCC(C(F)(F)F)C2)cc1 (centres undefined) | n | x | n | n | x | u
CCOC(=O)C1=C(COC(=O)COc2cccc(C)c2C)NC(=O)NC1C (centres undefined) | n | x | n | n | x | n
SMILES | SW480 rereplic | VP16 counter | MCF10A rerep | Giardia killer | RORg inh | Chronic BCR inh
COc1ccccc1OCc1n[nH]c(=S)n1Cc1ccccc1 | n | n | n | n | n | n
O=C(O)C(c1ccccc1)C1CCCCC1O (centres undefined) | n | x | n | n | x | x
Clc1ccc2nc(N3CCCCC3)[nH]c2c1 | n | n | n | n | n | n
Cc1cccc(C(=O)N2CCc3cc(-c4nc(NC(=O)Cn5nnc6ccccc6c5=O)sc4C)ccc32)c1 | x | n | x | x | n[10 µM] | n
COc1cc(NC(=O)CN(C)C2CCCCC2)c(C)cc1[N+](=O)[O-] | n | n | n | n | n | u
Cc1ccc(CNC(=O)Cc2ccc(NC3=NC4CS(=O)(=O)CC4S3)cc2)cc1 (centres undefined) | n | n | n | n | n | n
COc1ccccc1CNC(=O)C(=O)NCC(c1cccs1)S(=O)(=O)c1ccccc1 (centres undefined) | x | x | x | x | x | n
CCCc1[nH][nH]c(=O)c1C(c1ccc(Br)cc1)C(C#N)C#N (centres undefined) | n | u | n | n | n | n
S=C(NC1CCCC1)NC1CCCC1 | n | u | n | n | 2.5µM | n
Oc1[nH]c(N=C2N=c3ccccc3=N2)c2ccccc12 | 16.4µM | 2.51µM | u | n | 0.501µM | u
CCCCN1CNC(=S)N(CCc2ccccc2)C1 | n | 4.47µM | n | n | 2.82µM | n
CCN(CC(=O)Nc1c(F)cccc1F)C(=O)/C=C/c1ccc2c(c1)OCO2 | u | x | u | n | x | u
N#C/C(=N\Nc1cccc2ccccc12)c1nnc2n1CCCCC2 | u | 3.2µM | u | n | u | u
COc1cccc(-c2cc(C(=O)Nc3ccccc3)c3ccccc3n2)c1 | n | x | u | n | x | x
COc1ccccc1NC(=O)c1sc2nc(Cc3ccccc3)cc(C(F)(F)F)c2c1N | n | n | u | n | n | u
CCOC(=O)N1CCC(=NNc2ncc(C(F)(F)F)cc2Cl)CC1 | u | u | n | n | 7.1µM | n
COc1cc(/C=N/S(=O)(=O)CCc2ccccc2)cc(OC)c1O | n | n | n | n | n | n
Cc1nc2ccc(S(=O)(=O)Nc3cc(-c4nc5cccnc5s4)ccc3C)cc2s1 | 23µM | n | 0.82µM | n | n | u
Cc1ccnc(NC(=O)Nc2ccc3c(c2)OCO3)c1 | n | n | n | n | n | n
Cc1ccc(NC(=O)CSc2nc(C)c(C)c(C)n2)cc1S(=O)(=O)N1CCOCC1 | n | x | n | n | x | n
Cc1cc(Oc2ccccc2)nc(SCC(=O)Nc2ccc(Cl)cc2Cl)n1 | u | n | n | n | 3.55µM | n
Cc1ccc(C(=O)NC(=S)Nc2ccc(Oc3ccc(Cl)cc3)cc2)cc1 | n | u | n | n | 0.89µM | n
COc1ccc(CCNC(=O)c2ccc3c(c2)ncn3-c2ccc(C)cc2C)cc1OC | x | x | x | x | x | n
CCOC(=O)C1CCCN(S(=O)(=O)c2cc(C(=O)OC)n(C)c2)C1 (centres undefined) | n | 16µM | n | n | n | u
COc1ccccc1N(CC(=O)NCCC1=CCCCC1)S(=O)(=O)c1ccccc1 | n | n | n | n | n | n
O=C(O)C1Oc2cc3ccccc3cc2O1 | n | n | n | u | n | n
CCc1ccc(C(=O)NC(=S)Nc2ccc3c(c2)OCCO3)cc1 | n | 7.08µM | u | n | 7.08µM | n
CN1c2ccccc2C(C)(C)[C@]12C=Cc1cc(O)ccc1O2 | u | 15.8µM | u | n | n | n
O=S(=O)(c1ccc(Cl)c(NC(=S)Nc2cccc(O)c2)c1)N1CCOCC1 | n | n | n | n | n | n

Screens as filed in PubChem.
